The list is not random: actives were taken first. Their share in the collection is about 4.7%.
ADAM17 inh: ADAM17 inhibition, QFRET primary screen; inhibition, % at 6.95 µM; recombinant ADAM17, EDANS/DABCYL FRET peptide cleavage; 370,000 tested, 0.83% active; AID 720648; P78536;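 active = inhibition above the mean of compounds lying between control limits plus 3 SD, set per campaign, cut at about 8.5% in these data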
Target sequence (P78536 215-824 limits assumed): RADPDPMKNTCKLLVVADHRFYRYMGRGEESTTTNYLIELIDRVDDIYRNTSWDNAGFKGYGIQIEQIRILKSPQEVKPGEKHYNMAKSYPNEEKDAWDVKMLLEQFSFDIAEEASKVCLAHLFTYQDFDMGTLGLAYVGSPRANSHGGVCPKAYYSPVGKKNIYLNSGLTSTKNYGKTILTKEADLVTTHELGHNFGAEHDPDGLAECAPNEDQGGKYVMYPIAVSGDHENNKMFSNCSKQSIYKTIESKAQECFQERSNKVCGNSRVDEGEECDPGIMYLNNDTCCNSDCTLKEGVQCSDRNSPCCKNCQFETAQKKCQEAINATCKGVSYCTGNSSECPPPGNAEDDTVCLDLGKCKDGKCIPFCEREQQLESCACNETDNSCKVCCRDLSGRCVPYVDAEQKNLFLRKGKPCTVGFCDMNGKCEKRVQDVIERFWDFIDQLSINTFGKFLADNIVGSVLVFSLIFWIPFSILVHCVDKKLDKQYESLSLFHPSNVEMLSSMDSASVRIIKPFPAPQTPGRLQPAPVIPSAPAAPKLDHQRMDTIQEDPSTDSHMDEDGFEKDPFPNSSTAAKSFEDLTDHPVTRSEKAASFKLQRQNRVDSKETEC
Pemphigus Ab inh: inhibitors of pemphigus antibody binding to human desmoglein-3. 310,000 tested, 0.48% active. DSG3-coupled beads, scFv-anti-DSG3-GFP binding, flow cytometry; hits give low values. AID 588358. P32926. binding (percent of control), % at 10 µM;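 active = binding more than 3 SD below its plate's average and above zero; inconclusive = below that plate limit but binding exactly zero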;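 also: hits lower antibody fragment binding to DSG3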
MPTP block: blocks calcium-induced mitochondrial swelling. isolated mouse mitochondria, Ca2+ swelling absorbance, 30 min. inhibition, % at 10 µM. 360,000 tested, 1.4% active. AID 602449;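 active = inhibition of 50% or more, scaled per plate between neutral and stimulator controls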
proKLK7 act: proKLK7 (human) activation, primary screen. P49862. purified proKLK7, EDANS-DABCYL substrate fluorescence; 100% is mature enzyme control, 0% vehicle. activation, % at 7 µM. 370,000 tested, 0.9% active;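 active = activation above the mean of all tested compounds plus 3 SD, computed per campaign excluding outliers beyond control limits, cut at about 13% in these data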
ADAM10 inh: inhibitors of human ADAM10; AID 720582; 370,000 tested, 0.62% active; recombinant ADAM10, EDANS/DABCYL FRET peptide cleavage, 3 h; O14672; inhibition, % at 7 µM;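 active = inhibition above a per-campaign cutoff equal to the mean of compounds falling between control-based bounds plus 3 SD, cut at about 20% in these data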
rCAG RNA binder: molecules binding r(CAG) RNA repeats; inhibition, % at 3 µM; AID 651821; r(CAG) RNA repeat, TO-PRO-1 dye displacement fluorescence; 370,000 tested, 1.3% active;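 active = inhibition above the plate cutoff, the mean of all test compounds on that plate plus 3 SD, cut at about 35% in these data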;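 also: higher means more dye released from RNA so lower well fluorescence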
Rh123 counter: membrane potential counter-screen of mitochondrial pore inhibitors; inhibition, % at 10 µM; 5,000 tested, 78% active; isolated mitochondria, Rhodamine 123 fluorescence; shares compounds with MPTP block; AID 624504; in the data active = inhibition above about 22%
MPTP swell DR: MPTP inhibition, dose response swelling confirmation; 780 tested, 58% active; isolated mitochondria swelling, absorbance; shares compounds with MPTP block; IC50, µM; in the data active = IC50 below about 20 µM
MPTP counter DR: MPTP inhibitor counter-screen activity, dose response | shares compounds with MPTP block | 780 tested, 49% active | isolated mitochondria counterscreen, fluorescence read-out | IC50, µM; in the data active = IC50 below about 80 µM
Hits are given with their value; 0 = inactive; ? = inconclusive; - = no result given.

SMILES	ADAM17 inh	Pemphigus Ab inh	MPTP block	proKLK7 act	ADAM10 inh	rCAG RNA binder	Rh123 counter	others
Cc1ccc(F)cc1CNC(=O)c1cc(COc2ccc3ncccc3c2)on1	0	-	95.0	0	0	0	105.2
CC(=O)N1CCN(C(=S)c2ccc([N+](=O)[O-])cc2)CC1	0	0	119.1	0	0	0	0	MPTP swell DR=0;MPTP counter DR=0
Cc1cc(=O)c(C(=O)Nc2ccc(N3CCOCC3)cc2N2CCOCC2)nn1-c1ccccc1Cl	0	0	0	0	0	0	-
CSc1nc2ccc(Cl)cc2[nH]1	0	0	0	0	0	0	-
Cc1ccc(S(=O)(=O)N(C)C)cc1NC(=O)CN1C(=O)NC2(CCCCCCC2)C1=O	0	0	0	0	0	0	-
CC(C)(C=O)C1=CC(=O)c2ccccc2C1=O	0	0	100	0	0	0	0
COc1cc2c(cc1OC)CN(Cc1ccccc1)CC2	0	0	0	0	0	0	-
COc1ccc(C(=O)Nc2ccccc2C(=O)N2CCOCC2)cc1Br	0	0	0	0	0	0	-
COc1ccc2cc(C(=O)CS(=O)(=O)c3ccc(Cl)cc3)c(=O)oc2c1	0	-	-	0	0	0	-
CC1(C)C(=O)Nc2ccccc2N1C(=O)CSc1nc(-c2ccccc2)cs1	0	0	98	0	0	0	70
CCn1c(SCC(=O)NN=Cc2cc(OC)ccc2OC)nnc1-c1ccc(OC)cc1	0	-	-	0	0	0	-
O=C(NC(c1ccc(Cl)cc1)c1c(O)ccc2ccccc12)c1ccccc1 (stereo not drawn)	0	0	80.3	0	0	0	58.8
COC(=O)[C@]12C[C@H](CC(=O)N3CCCC3)C(=O)N(Cc3ccco3)C1=C[C@H](COCc1ccccc1)O[C@@H]2C	0	-	-	0	0	0	-
CC(C)(C)OC(=O)NCCCCCc1nnc(SCC(=O)Nc2cccc(Cl)c2)o1	0	0	74.5	0	0	0	56.6
NC(N)=NN=C(c1ccc(F)cc1)c1ccc(C(F)(F)F)cc1	0	0	69.7	0	0	0	0	MPTP swell DR=4.79;MPTP counter DR=41
C[C@H](CO)N1C[C@H](C)[C@@H](CN(C)C(=O)OCc2ccccc2)OCc2cn(nn2)CCCC1=O	0	-	0	0	0	0	-
CCN=c1scc(-c2ccc(F)cc2)n1/N=C/c1ccccn1	0	0	0	0	0	0	-
COc1cc[n+]([O-])cc1[N+](=O)[O-]	0	0	0	0	0	0	-
CCOc1ccc2nc(SCC(=O)Nc3ccc4c(c3)OCO4)sc2c1	0	0	75.3	0	0	0	69.0
Cc1nn(-c2ccccc2)c(Cl)c1/C=C/C(=O)c1ccccc1	-	0	0	-	-	-	-
COc1ccc(C2CC(O)(c3ccccc3)Oc3cc(OC)cc(OC)c32)cc1 (stereo not drawn)	0	0	0	0	0	0	-
CC(C)NC(=O)Nc1ccc2c(c1)C(=O)N([C@H](C)CO)C[C@H](C)[C@@H](CN(C)S(=O)(=O)c1ccccc1)O2	0	0	0	0	0	0	-
O=C(Nc1cccc(S(=O)(=O)Nc2ccc(Cl)cc2)c1)c1ccc(Cl)nc1	0	0	92.0	0	31.4	0	80.2
CC(=O)OCC(=O)[C@@]1(O)CC[C@H]2[C@@H]3CCC4=CC(=O)CC[C@]4(C)[C@H]3[C@@H](O)C[C@@]21C	0	0	0	0	0	0	-
N#Cc1ccc(C23OCCN2CCn2c3c3ccccc3[n+]2[O-])cc1 (stereo not drawn)	0	0	0	0	0	0	-
SMILES	ADAM17 inh	Pemphigus Ab inh	MPTP block	proKLK7 act	ADAM10 inh	rCAG RNA binder	Rh123 counter	others
CCCN1C(=O)/C(=C/c2ccc3c(c2)OCO3)NC1=S	0	0	0	0	0	0	-
CCOC(=O)c1ccc(NC(=O)CCc2nc(-c3ccccc3)no2)cc1	0	0	62	0	0	0	69
Cc1cc(/C=N/n2cnnc2)c(C)n1-c1ccc(OCc2ccccc2F)cc1	0	0	98	0	0	0	96
CC(=O)c1ccc(NC(=S)Nc2ccc(Br)c(Cl)c2)cc1	0	0	96.2	0	0	0	100.2
Cn1cc(Cl)c(C(=O)NC(=S)Nc2sc3c(c2C#N)CCCCC3)n1	0	0	83.4	0	0	0	21.2
O=C1[C@H](Cc2ccccc2)NCC=CC[C@H](c2ccco2)N1Cc1ccccc1	0	0	0	0	0	0	-
Cc1ccc(C)c(N2CCN(C3C(=O)Nc4ccccc4-n4nnnc43)CC2)c1 (stereo not drawn)	0	-	0	0	0	0	-
COCCOc1cc(Nc2nnc(C(F)(F)F)s2)c(Cl)cc1Cl	0	0	79.6	0	0	0	90.4
Oc1c(C=C2N=c3ccccc3=N2)sc(=S)n1C1CCCCC1	0	0	77.1	0	0	0	0	MPTP swell DR=0;MPTP counter DR=0
O=C(Nc1ccccc1)Nc1ccc2ccccc2c1	0	0	87.0	0	0	0	83.2
Cc1cc(NC(=O)c2ccccc2F)n(-c2nc3ccccc3[nH]2)n1	0	0	0	0	0	0	-
Cc1cc(C(=O)CSc2nc3ccccc3[nH]2)c(C)n1Cc1ccco1	0	0	85.9	0	0	0	83.2
Cc1sc(NC(=O)CN2CCCC2)nc1-c1ccc2c(c1)CCN2C(=O)c1cccc(F)c1	0	0	58.7	0	0	0	0	MPTP swell DR=0;MPTP counter DR=35
O=C(Nc1ccncc1)c1ccc(Cl)c(S(=O)(=O)N2CCc3ccccc32)c1	0	0	57.7	0	0	0	91.3
Cc1oc(C(C)(C)C)cc1C(=O)Nc1cccc(/C=C\C(=O)O)c1	0	-	0	0	0	0	-
CC(C)(C)c1csc(NC(=O)c2ccccc2O)n1	0	0	0	0	0	0	-
C(C#CCN1CCOCC1)#CCN1CCOCC1	0	0	0	0	0	0	-
Nc1[nH]c(C(=O)c2ccccc2)c(-c2cccc3ccccc23)c1C(=O)NCc1ccc(F)c(F)c1	0	-	-	0	0	0	-
CC(C)(C)c1ccc(OCc2ccc(C(=O)N/N=C3\CC4CC=CC34)cc2)cc1 (stereo not drawn)	0	0	55	0	0	0	0	MPTP swell DR=0;MPTP counter DR=25
CCOC(=O)C1=C(O)/C(=C\c2sccc2C)N=C1C	0	0	0	0	0	0	-
COc1ccc(S(=O)(=O)N2CC(C)N(C(=O)N3CCOCC3)C2)cc1 (stereo not drawn)	0	0	0	0	0	0	-
CCCSc1nnc(NC(=O)Nc2ccc(F)cc2)s1	0	0	85.8	0	0	0	98.5
[N-]=[N+]=NC(c1ccccc1)C(NC(=O)c1cc(C(F)(F)F)cc(C(F)(F)F)c1)c1ccccc1 (stereo not drawn)	0	-	68	0	0	0	103
COc1ccc(S(=O)(=O)N(C)C[C@H]2OCCCC[C@H](C)Oc3ccc(NC(=O)Nc4ccc(F)cc4)cc3C(=O)N([C@H](C)CO)C[C@H]2C)cc1	0	0	0	0	0	0	-
COc1cc(CNCCc2ccc(S(N)(=O)=O)cc2)ccc1OCc1ccc(Cl)cc1	0	0	50	0	0	0	0	MPTP swell DR=3.9;MPTP counter DR=15

Source: PubChem (several laboratories)
